Test results from PubChem BioAssay (EPA / NIEHS).
Several values for one entry are separate records, joined by “and”; a condition that tells them apart may be missing. Equal entries are not always repeated. A structure can be active in one record and inactive in another. Activity calls are given as the source filed them. How the source made its calls: active means hit-call score of the fitted dose curve at least 0.9, where 1 is the maximum; inactive means score below 0.9.

The compounds below were run on Interleukin-1 alpha (IL1a), IL1A (gene 3552) (assay: BSK_IMphg_IL1a: BioMAP Diversity Plus: IMphg Assay for Interleukin-1 alpha (IL1a) Biomarker Activity (AID 2284290)). Conditions: primary human endothelial cells with macrophages.
Procedure: BSK_IMphg is a cell-based, multiplexed-readout assay that uses venular endothelial cells and macrophages, a human vascular primary cell, with measurements taken at 24 hours after chemical dosing in a microplate: 96-well plate.BSK_IMphg_IL1a is an assay component measured in the BSK_IMphg assay. It measures IL-1a antibody related to regulation of gene expression using ELISA technology.Data from the assay component BSK_IMphg_IL1a was analyzed at the endpoint, BSK_IMphg_IL1a, in the positive analysis fitting direction relative to DMSO as the negative control and baseline of activity. Using a type of binding reporter, gain or loss-of-signal activity can be used to understand protein changes. To generalize the intended target to other relatable targets, this assay endpoint is annotated to the 'cytokine' intended target family, where the subfamily is 'interleukins'.
The levels of cell surface (or secreted, indicated by the prefix "s") biomarker endpoints were measured by ELISA. Overt cytotoxicity to cells in confluent adherent cultures (all systems other than the BT system) was assessed by measuring total protein levels using sulforhodamine B (SRB) staining in parallel cultures at the time of biomarker measurements, indicated as SRB endpoints. For proliferation assays for adherent cell types, individual cell types are cultured at sub-confluence and relative cell numbers quantified by SRB staining at time points optimized for each system (48 h: 3C and CASM3C systems; 72 h: BT and HDF3CGF systems; 96 h: SAg system). SRB was performed by staining cells with 0.1% SRB after fixation with 10% TCA and reading wells at 560 nm.Viability and proliferation of PBMC (T cells) was quantified by Alamar Blue reduction for the SAg and BT systems. For PBMC viability (referred to as PBMC Cytotoxicity within the assay endpoint names), cells were plated (75,000/well in a 96-well plate) and then chemical samples added for 1 h before addition of activators, SEB and TSST-1 (20 ng/mL final concentration each). Cells were incubated for 90 h. Then, Alamar Blue (20 uL/well) (Invitrogen, Cat DAL1100) was added for 6 h, and the plates were read with a fluorescence microplate reader at 546/580 nm (excitation/emission). For PBMC proliferation, cells were plated and activated as above but incubated for only 16 h prior to addition of Alamar Blue. Plates were read after 6 h.

| Compound | outcome | AC50 |
| --- | --- | --- |
| OCC(F)(F)OC(F)(F)C(F)(F)OC(F)(F)CO | inactive | 334 nM (active) |
| OCC(F)(F)OC(F)(F)C(F)(F)OC(F)(F)C(F)(F)OC(F)(F)F | – | 26.6 µM (active) and 47.5 µM (active) |
| C=CC(=O)OCC(F)(F)C(F)F | inactive | – |
| OCC(F)(F)OC(F)(F)C(F)(F)OC(F)(F)C(F)(F)OC(F)(F)CO | inactive | – |
| O=C(O)C(F)(F)C(F)(F)C(=O)O | inactive | – |
| FC(F)(F)C(F)(C(F)(F)F)C(F)(F)C(F)(F)CC1CO1 (stereo unspecified) | inactive | – |
| CC(O)C(F)(F)C(F)(F)F (stereo unspecified) | inactive | – |
| COC(=O)C(F)(F)C(F)(F)OC(F)(C(F)(F)F)C(F)(F)OC(F)=C(F)F (stereo unspecified) | inactive | – |
| O=C(O)C(F)(F)OC(F)(F)C(F)(F)OC(F)(F)F | inactive | – |
| O=C(O)C=CC(F)(C(F)(F)F)C(F)(F)F | inactive | – |
| O=S(=O)(F)C(F)(F)C(F)(F)C(F)(F)C(F)(F)C(F)(F)C(F)(F)C(F)(F)C(F)(F)F | inactive | – |
| O=C(O)C(F)(OC(F)(F)C(F)(F)C(F)(F)F)C(F)(F)F (stereo unspecified) | inactive | 220 nM (active) |
| NC(=O)C(F)(F)C(F)(F)F | inactive | – |
| O=C(O)C(F)(F)OC(F)(F)C(F)(F)OC(F)(F)C(=O)O | inactive | – |
